Source: PubChem
Hits are enriched below; roughly 1.8% of the tested compounds scored in any of these assays.
SDO1 yeast rescue: compounds rescuing growth of sdo1-depleted yeast, bone marrow failure model. S. cerevisiae sdo1-depleted JHY4D growth rescue, OD600 30 h; active compounds read high; pdr5 snq2 efflux-pump mutant strain. z-score at 10 µM. 140,000 compounds, 0.21% hits;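 active = z-score above 3 at both the 24 hr and the 30 hr optical density reads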;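 note: z-score against mean and SD of all compound wells on the same plate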
Phagocyt inh: inhibitors of macrophage phagocytosis; J774A.1 macrophage IgG-bead phagocytosis, imaging; inhibition, % at 5 µM; 110,000 compounds, 0.07% hits;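 active = inhibition above the mean of the plate negative controls plus 5 SD, cut at about 13% in these data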;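 note: phagocytic index as fraction of beads internalized from green versus red external bead signal; plate controls were DMSO negative control for no effect and cytochalasin-D positive control for full effect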
Measles CPE: protection of cells from measles virus; Measles virus-infected cells, CPE protection, absorbance; protection (pct of control), % at 4 µM; 140,000 compounds, 1.5% hits; AID 841; in the data active = protection mostly above about 24%, no sharp cut-off; inactive = mostly below about 26%
* hit, by the source's call; nt = no result shown; + = active, no number; [ ] = remark or other dose.

SMILES | SDO1 yeast rescue | Phagocyt inh | Measles CPE
O=C(c1ccc(COc2ccc(Cl)cc2)o1)N1CCN(Cc2ccc3c(c2)OCO3)CC1 | -2.6 | 0 | 10
COC(=O)[C@@]1(Cc2ccc(OC)cc2)[C@H]2c3cc(C(=O)N4CCCC4)n(CCc4c[nH]c5ccc(O)cc45)c3C[C@H]2CN1C(=O)c1ccccc1 | 0.58 | nt | 15
NC(=O)c1cc(S(=O)(=O)NC2CCCCC2)co1 | -0.18 | 0 | 10
COc1ccc(CCNC(=O)C2CCN(S(C)(=O)=O)CC2)cc1OC | 0.64 | -1 | 3
O=S(=O)(c1ccc(S(=O)(=O)N2CCCC2)cc1)N1CCCCCC1 | 0.96 | -1 | 14
O=C(N/N=C/c1cn(-c2ccccc2)nc1-c1ccccc1)c1ccco1 | -2.2 | 0 | 6
c1ccc(Cc2nnc3sc(-c4ccccn4)nn23)cc1 | -0.11 | 0 | 62*
COc1cc(/C=C/C(=O)OCC(=O)N2CCC(Cc3ccccc3)CC2)ccc1O | -0.43 | -5 | 6
O=C(Nc1ccccc1)C(c1ccccc1)C1CCCC1 (configuration not stated) | -1.8 | -13 | 8
COc1cccc(C(=O)Nc2ccc(F)cc2F)c1 | 0.64 | nt | 45*
Cn1c(NC(=S)Nc2ccccc2)nc2ccccc21 | 0.17 | nt | 4
CCOC(=O)c1c(C)n(C)c2ccc(OC)c(NC(=O)CCN3CCSCC3)c12 | 1.1 | 0 | 37*
O=C(CCN1C(=O)S/C(=C/c2ccc(Cl)cc2)C1=O)N1CCOCC1 | -0.39 | -8 | 42*
CCn1ncc(/C=N\NC(=O)Cc2ccc([N+](=O)[O-])cc2)c1C | 0.74 | -1 | 46*
CCCc1oc(C(=O)O)cc1CN1CCOCC1 | 0.12 | 1 | 34*
CCCC/C(O)=N\S(=O)(=O)c1ccc(N=NN(C)C)cc1 | 1.7 | nt | 3
Cc1cc(NC(=O)CSc2ccc3nnc(-c4cccs4)n3n2)no1 | 1.1 | 1 | 23
Cc1ccc(-c2nnc3n2CCCCC3)cc1 | 1.9 | 1 | 29*
O=C(Nc1nc2ccccc2s1)c1ccc(N2CCCCC2)c([N+](=O)[O-])c1 | -0.76 | -4 | 1
O=C(O)c1cc([N+](=O)[O-])ccc1N1CCCCC1 | -0.27 | 4 | 21*
CN(CCCC(=O)Nc1ccncc1)S(=O)(=O)c1ccc(Cl)cc1 | 0.12 | 2 | 6
O=C(CCc1ccccc1)Nc1cc(Cl)ccc1O | -1 | 0 | 36*
CCN(CC)C(=S)Sc1c(-c2ccccc2)c2cc(Cl)ccc2[nH]c1=O | -2 | -1 | 6
Cc1cc(NC(=O)COC(=O)c2cccc(OCc3ccccc3)c2)no1 | 0.35 | 2 | 27
O=C(NC1CCCCC1)c1ccc(COCC(F)(F)F)o1 | 0.2 | -2 | 21
SMILES | SDO1 yeast rescue | Phagocyt inh | Measles CPE
Nc1nc(NC(=O)Cc2ccccc2)nn1-c1ccccc1 | 0.81 | 0 | 5
CC(=O)CCN1CCOCC1 | -0.14 | 1 | 94*
CC(C)n1c(SCC(=O)N2CCCC2)nc2c1c(=O)n(C)c(=O)n2C | 0.38 | 1 | 33*
COc1ccc(-n2c(Cc3cc(=O)[nH]c(=O)[nH]3)nnc2SCc2ccccc2)cc1 | 0.95 | -1 | 16
COc1ccc(C(=O)O/N=C(\C)c2ccccc2)cc1 | 0.51 | -1 | 3
COc1cccc(Nc2nc3ccccc3nc2-n2nc(C)cc2C)c1 | 1.7 | 0 | 2
CC(=O)N=c1cccc(NC(C)=O)n1O | 0.22 | 0 | 6
Cc1nc(SC(C(=O)c2ccccc2)c2ccccc2)nc2ccccc12 (configuration not stated) | -0.62 | -4 | 5
CC(=O)Nc1ccc2c(c1)CN(c1cc(C)ccc1C)CO2 | 1.8 | -7 | 9
COC(=O)c1ccccc1NC(=O)C1CC(=O)N(C2CCCCC2)C1 (configuration not stated) | -0.21 | -1 | 8
O=C(Nc1nccs1)C1CCCN1S(=O)(=O)c1ccc(F)cc1 (configuration not stated) | 0.12 | + | 5
COc1ccc(C(=O)/C=C/Nc2ccc(S(=O)(=O)Nc3onc(C)c3C)cc2)cc1 | 0.03 | -2 | 43*
Cn1cc(CC(=O)N2CCN(c3ccc(Cl)cc3)CC2)c2ccccc21 | -0.68 | nt | 28
COc1ccc(C(=O)N2CCN(c3ccccn3)CC2)cc1 | 0.43 | 1 | 45*
Cc1ccc(N(Cc2ccc(C(=O)NC3CCCCC3)cc2)S(C)(=O)=O)cc1C | -0.7 | 0 | 103*
Cc1nn(C)c(C)c1CN(C)S(=O)(=O)c1ccc(F)cc1 | 0.61 | nt | 5
CCn1[nH]c(=O)c(=Nc2c(C)n(C)n(-c3ccccc3)c2=O)cc1-c1ccc(Cl)cc1 | -0.14 | 0 | 18
CCc1c(C)nc2c(OC)cccc2c1SCCC(=O)O | 0.57 | 37*[artifact] | 9
CCCNC(=S)NCc1ccc(Cl)cc1 | -0.24 | -10 | 18
CCOc1nc(N2CCOCC2)nc(C)c1[N+](=O)[O-] | 1 | -14 | 10
O=C(CCCc1nc2ccccc2s1)NCc1ccccc1F | -0.75 | -1 | 9
Nc1ncnc2c1ncn2[C@@H]1O[C@H](CO)[C@@H](O)[C@H]1O | 0.18 | nt | 45*
Cn1c(=O)n(C)c2cc(/C=C3/SC(=O)N(CC(=O)N4CCOCC4)C3=O)ccc21 | 0.51 | -2 | 8
O=[N+]([O-])c1cc(S(=O)(=O)Nc2ccccc2)ccc1NCc1cccnc1 | 0.81 | nt | 14
CC1=CC(C)(C)Nc2ccc(OC(=O)CN3C(=O)c4cccc5cccc(c45)C3=O)cc21 | -0.73 | -2 | 45*
SMILES | SDO1 yeast rescue | Phagocyt inh | Measles CPE
CN(C)[C@@H]1CCC[C@@H]1OC(=O)C(c1ccccc1)c1ccccc1 | 0.48 | 17 | 10
Cc1ccc(C2N(c3nccs3)C(=O)C3CCCN32)cc1 (configuration not stated) | -0.32 | -3 | 2
COc1cc(/C=N/OCC(=O)Nc2cc(C)on2)ccc1OCc1ccccc1 | 0.84 | -2 | 75*
Cc1cnc(NC(=O)COc2cccc3c2OC(C)(C)C3)s1 | 0.07 | nt | 65*
CCc1cc2cc(C(=O)Nc3ccc(C)cc3)sc2s1 | -0.36 | nt | 10
Cn1nc(C(F)(F)F)c(C(=O)Nc2ccc(F)cc2F)c1Sc1ccc(Cl)cc1 | -1.1 | nt | 4
Cc1nnc(NC(=O)CN2C(=O)c3ccccc3S2(=O)=O)s1 | -0.41 | 0 | 4
CC(C)OCCCNC(=O)C1CCC(CNS(=O)(=O)c2ccccc2)CC1 (configuration not stated) | 0.87 | 11 | 2
N#C/C(=N\Nc1ccccc1)C(=N)N1CCOCC1 | 0.57 | -2 | 74*
COc1cc(S(=O)(=O)NCc2cccnc2)c(OC)cc1Br | -0.13 | 0 | 5
O=C(Nc1nncs1)C(Sc1ccccc1)c1ccccc1 (configuration not stated) | -1.1 | -4 | 15
Cc1ccc2nc(SCC(=O)Nc3ccc(F)c([N+](=O)[O-])c3)[nH]c2c1 | -1.1 | -7 | 19
